# PubChem BioAssay (Tox21)
# Results filed as inconclusive are left out. A call without a number means that no potency is given here. Calls of active or inactive are those of the source. The call rests on the fitted dose curve.
# Test: qHTS assay to identify small molecule antagonists of the sonic hedgehog signaling (Shh) pathway (AID 1259369); further: nearly all actives have a fitted effect of over 45% in size
# Conditions: NIH/3T3 Gli1-Luc reporter, Shh antagonist, luminescence 24 h; series mostly up to 92.4 µM
# From the text: U.S. Tox21 Program National Center for Advancing Translational Sciences [NCATS] NIH Chemical Genomics Center [NCGC] U.S. Environmental Protection Agency [EPA] National Institutes of Environmental Health Sciences [NIEHS] National Toxicology Program [NTP] U.S. Food and Drug Administration [FDA] Tox21 Assay Overview: The sonic hedgehog (Shh) pathway is essential for normal embryonic development. Dysregulation of the Shh pathway can cause severe developmental defects in organs. Therefore chemicals that interfere with the pathway are potential developmental toxicants. A cell line designated 3T3Gli1-Luc (DMB/OARSA/CFSAN/FDA, Laurel, MD), a NIH/3T3 derived clone containing stably integrated Gli1-Luc reporter is used to detect chemical interference of the Shh pathway, by changes in the expression of the firefly Luc gene under the control of the Gli1 transcriptional response element. This cell line was used to screen Tox21 libraries for identifying and prioritizing the potential developmental toxicants that interfere Shh pathway. Conditioned medium-stimulated mode was used to screen for chemicals inhibiting Shh signaling.
# Tox21 Assay Protocol Summary: 3T3 Gli1-Luc cells were dispensed at 2,000 per well in 5uL of culture medium into white solid bottom 1536-well plates (Greiner Bio-One, Monroe, NC) using a Multidrop Combi (Thermo Scientific, Waltham, MA) dispenser. The assay plates were incubated at 37 C and 5% CO2 for 4hr, and then 23nL of compounds dissolved in DMSO and positive control were transferred using a Pintool station (Wako, San Diego, CA). The compound transfer was followed by the addition of 1ul conditioned medium or assay buffer using two separate tips of Flying Reagent Dispenser (FRD, Aurora Discovery, San Diego, CA). The assay plates were incubated at 37C and 5% CO2 for 24hr. For luciferase read, 4uL of Amplite Luciferase reporter gene assay reagent (AAT Bioquest, Inc. Sunnyvale, CA) was added to each well of the assay plates using FRD and incubated at room temperature for 30min. The luminescence signal was measured using a ViewLux plate reader (Perkin Elmer, Shelton, CT).
# Potency means the concentration at half of the fitted maximal effect.
row,SMILES,Potency
1,CC1(C)C(=O)N(Cl)C(=O)N1Br,inactive
2,CC(=O)OC(C)OC(C)=O,inactive
3,O=C(O)[C@@H](O)[C@H](O)[C@H](O)[C@@H](O)C(=O)O,inactive
4,FC(F)(F)C(Cl)(Cl)Cl,inactive
5,C=CC(C)(O)CC/C=C(\C)CCC=C(C)C (stereo not given),inactive
6,NC(=O)NS(=O)(=O)c1ccc(Cl)cc1,inactive
7,O=C(O)[C@@H]1CSCN1,inactive
8,CCOC(=O)[C@H](CCc1ccccc1)N[C@@H](C)C(=O)N1Cc2cc(OC)c(OC)cc2C[C@H]1C(=O)O,inactive
9,CCCCCOc1ccc(C2SC(=O)NC2=O)cc1OCC (stereo not given),inactive
10,CCCOc1ccc2c(c1)CC[C@@H]1[C@@H]2CC[C@]2(C)C(OC)CC[C@@H]12 (stereo not given in full),inactive
11,NS(=O)(=O)c1cc(-c2nn[nH]n2)c(NCc2cccs2)cc1Cl,inactive
12,C=CCc1cc(OC)c(O)c(C(=O)NCCO)c1,inactive
13,CCOc1ccc(NS(=O)(=O)c2ccc(N)cc2)nn1,inactive
14,Cc1ccsc1C(=CCCN1CCC[C@@H](C(=O)O)C1)c1sccc1C,inactive
15,N#CSCC(=O)O,inactive
16,O=[N+]([O-])c1nccn1CO[C@@H](CO)[C@H](O)CO,inactive
17,CNCCC(Oc1ccccc1OC)c1ccccc1 (stereo not given),inactive
18,Nc1ccc(Oc2ccc(N)c(N)c2)cc1,inactive
19,O=C(CCCl)NCc1ccccc1,inactive
20,FC(F)(F)C(F)(F)C(F)(F)C(F)(F)C(F)(F)C(F)(F)C(F)(F)C(F)(F)Br,inactive

row,SMILES,Potency
1,COc1cc(C)ccc1C(C)C,inactive
2,CCOc1ccc2nc(N)sc2c1,inactive
3,O=C(O[C@@H](C(=O)O)[C@@H](OC(=O)c1ccccc1)C(=O)O)c1ccccc1,inactive
4,CCC(=O)O[C@]1(C(=O)SCF)[C@H](C)C[C@H]2[C@@H]3C[C@H](F)C4=CC(=O)C=C[C@]4(C)[C@@]3(F)[C@@H](O)C[C@@]21C,inactive
5,Cc1c[nH]c(=S)[nH]c1=O,inactive
6,Cc1ccc(C)c(N)c1,inactive
7,CC(C)C(=O)OCC(C)(C)C(O)C(C)C (stereo not given),inactive
8,CC(C)O,29.3 µM (active)
9,CCOC(=O)C(Br)c1ccccc1 (stereo not given),inactive
10,CN1CCN(C2=Nc3ccccc3Oc3ccc(Cl)cc32)CC1,6.68 µM (active)
11,Oc1ccccc1C=NCc1ccccc1,inactive
12,CC(C)OC(C)C,inactive
13,c1ccc(CN(CC2=NCCN2)c2ccccc2)cc1,inactive
14,COc1cc(Cl)ccc1Cl,inactive
15,CCN(CC)CCNC(=O)COc1ccc(Cl)cc1,inactive
16,CCCCCCCCCC#N,24.2 µM (active)
17,CCN(CC)C(=O)N(CC)CC,inactive
18,Cc1c(C(=O)NCCO)[n+](=O)c2ccccc2n1[O-],inactive
19,CCCCCCn1c(=O)c2c(ncn2C)n(C)c1=O,inactive
20,CC(=O)N(CC(O)CN(C(C)=O)c1c(I)c(C(=O)NCC(O)CO)c(I)c(C(=O)NCC(O)CO)c1I)c1c(I)c(C(=O)NCC(O)CO)c(I)c(C(=O)NCC(O)CO)c1I (stereo not given),inactive
